Assay results published in PubChem BioAssay (NCATS).
Several values for one entry are separate records, joined by “and”; a condition that tells them apart may be missing. Equal entries are not always repeated. Results filed as inconclusive are left out. Activity calls are given as the source filed them. Unless noted, calls come from the whole dose curve; as a rule, active = well fitted inhibition curve with a large enough effect; inconclusive = small, poorly fitted or top-dose-only effect; inactive = flat fitted curve, though single readings scatter.

What was measured:
[1] = Drug repurposing screens with cells derived from glioblastoma tumor samples (AID 1345199); conditions: GBM patient neurospheres viability, ATP luminescence, 48 h; note: % is set by controls: 0 for no effect and ±100 for the full control effect; nearly all actives have a fitted effect of over 40% in size
Method in brief: (§1)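 Primary testing used CD133+ neurospheres from four GBM patients, seven concentrations, 48 h exposure and ATP-based viability; confirmation added three slower-growing patient lines.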

astro = control astrocytes; assay: as above; conditions: viability, ATP luminescence, 48 h; series mostly up to 45.9 µM
Method in brief: as §1

[2] = molecular target: Nuclear receptor subfamily 1 group I member 2 (Rattus norvegicus) (UniProt Q9R1A7); assay: qHTS assay for small molecule activators of the rat pregnane X receptor (rPXR) signaling pathway (AID 651751; call rule not given here; note: 0% is about no effect); conditions: rPXR reporter cells, luciferase (One-Glo), 24 h
Nuclear receptor subfamily 1 group I member 2 (Rattus norvegicus), sequence (Q9R1A7 whole entry, looked up): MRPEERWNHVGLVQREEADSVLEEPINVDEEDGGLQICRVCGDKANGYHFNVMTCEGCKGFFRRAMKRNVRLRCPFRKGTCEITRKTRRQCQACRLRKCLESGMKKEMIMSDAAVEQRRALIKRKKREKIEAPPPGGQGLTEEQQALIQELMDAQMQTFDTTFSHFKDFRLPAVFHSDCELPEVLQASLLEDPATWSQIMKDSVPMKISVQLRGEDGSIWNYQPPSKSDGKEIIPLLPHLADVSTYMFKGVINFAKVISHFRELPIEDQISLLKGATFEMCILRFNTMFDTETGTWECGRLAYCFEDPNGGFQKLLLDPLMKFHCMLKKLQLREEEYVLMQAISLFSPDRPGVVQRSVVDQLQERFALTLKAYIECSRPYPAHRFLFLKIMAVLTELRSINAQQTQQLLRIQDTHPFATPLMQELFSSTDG

[3] = qHTS assay for small molecule activators of the human pregnane X receptor (PXR) signaling pathway (AID 720659; call rule not given here; note: 0% is about no effect); conditions: DPX-2 HepG2 CYP3A4-luciferase, 24 h; series mostly up to 92.3 µM
[4] = at 20 µM (top of the series), tumour line C
[5] = at 21.2 µM (top of the series), tumour line B
[6] = at 21.2 µM (top of the series), tumour line D
[7] = at 21.3 µM (top of the series), tumour line A
[8] = at 45.9 µM (top of the series), tumour line B
[9] = at 45.9 µM (top of the series), tumour line D
[10] = at 46 µM (top of the series), tumour line A
[11] = at 46.1 µM (top of the series), tumour line C

CCc1cccc(CC)c1NC(=O)CN(CC(=O)O)CC(=O)O
inactive: activity, negative = cell killing [1, 4] -11.2% | activity, negative = cell killing [1, 5] -2.25% | activity, negative = cell killing [1, 6] -7.08% | activity, negative = cell killing [1, 7] -26% | outcome (astro)

CCN(CC)C(=O)c1cccc(C)c1
inactive: activity, negative = cell killing [1, 8] -13.5% | activity, negative = cell killing [1, 9] -4.13% | activity, negative = cell killing [1, 10] -18.8% | activity, negative = cell killing [1, 11] -13.4% | outcome (astro) | max response [2] 1.44% and 0.626% | outcome [3]

CC(=O)Oc1cccc(O)c1
inactive: activity, negative = cell killing [1, 8] -1.54% | activity, negative = cell killing [1, 9] -17.1% | activity, negative = cell killing [1, 10] -23.9% | activity, negative = cell killing [1, 11] -11% | outcome (astro)

COc1cc(C(=O)NCCCCCC(=O)O)cc(OC)c1OC
inactive: activity, negative = cell killing [1, 8] -7.31% | activity, negative = cell killing [1, 9] -8.75% | activity, negative = cell killing [1, 10] -18.3% | activity, negative = cell killing [1, 11] -40.8% | outcome (astro)

Cc1ccsc1/C=C/C1=NCCCN1C
inactive: activity, negative = cell killing [1, 4] -9.86% | activity, negative = cell killing [1, 5] -2.99% | activity, negative = cell killing [1, 6] -7.19% | activity, negative = cell killing [1, 7] -22.2% | outcome (astro)

OCc1ccc(Cl)cc1Cl
inactive: activity, negative = cell killing [1, 8] -6.96% | activity, negative = cell killing [1, 9] -3.9% | activity, negative = cell killing [1, 10] -3.28% | activity, negative = cell killing [1, 11] 6.97% | outcome (astro)

CC(=O)Oc1cccc(C)c1
inactive: activity, negative = cell killing [1, 8] -2.63% | activity, negative = cell killing [1, 9] -6.87% | activity, negative = cell killing [1, 10] -17.9% | activity, negative = cell killing [1, 11] -0.258% | outcome (astro)

C[C@@H]1O[C@@H](OC[C@H]2O[C@@H](Oc3c(-c4ccc(O)c(O)c4)oc4cc(O)cc(O)c4c3=O)[C@H](O)[C@@H](O)[C@@H]2O)[C@H](O)[C@H](O)[C@H]1O
inactive: activity, negative = cell killing [1, 8] -2.66% | activity, negative = cell killing [1, 9] 3.42% | activity, negative = cell killing [1, 10] -16.5% | activity, negative = cell killing [1, 11] -1.98% | outcome (astro)

CCCCC1(COC(=O)CCC(=O)O)C(=O)N(c2ccccc2)N(c2ccccc2)C1=O
inactive: activity, negative = cell killing [1, 4] -5.58% | activity, negative = cell killing [1, 5] -15.2% | activity, negative = cell killing [1, 6] -10.8% | activity, negative = cell killing [1, 7] -29.7% | outcome (astro)

COc1ccc(C(=O)N2CCN(CC(=O)N3CCOCC3)CC2)cc1
inactive: activity, negative = cell killing [1, 8] -0.665% | activity, negative = cell killing [1, 9] -14.5% | activity, negative = cell killing [1, 10] -23.3% | activity, negative = cell killing [1, 11] -11.4% | outcome (astro)

COC(=O)N/N=C/c1c[n+]([O-])c2ccccc2[n+]1[O-]
inactive: activity, negative = cell killing [1, 8] 3.32% | activity, negative = cell killing [1, 9] -10.1% | activity, negative = cell killing [1, 10] -9.78% | activity, negative = cell killing [1, 11] 2.7% | outcome (astro)

CCOc1ccc(C(=O)OCCN(CC)CC)cc1
inactive: activity, negative = cell killing [1, 8] -7.64% | activity, negative = cell killing [1, 9] -13.5% | activity, negative = cell killing [1, 10] -29% | activity, negative = cell killing [1, 11] -17.9% | outcome (astro)

CCOc1cc(NC(C)=O)ccc1C(=O)OC
inactive: activity, negative = cell killing [1, 8] -7.75% | activity, negative = cell killing [1, 9] -29.2% | activity, negative = cell killing [1, 10] -29.3% | activity, negative = cell killing [1, 11] 2.82% | outcome (astro)

CC(=O)OCC(COC(C)=O)OC(C)=O
inactive: activity, negative = cell killing [1, 8] 7.15% | activity, negative = cell killing [1, 9] 15.4% | activity, negative = cell killing [1, 10] -13.4% | activity, negative = cell killing [1, 11] 1.43% | outcome (astro) | max response [2] -2.17% and 2.63% | outcome [3]

NC(=O)CCCCC1CCSS1 (centres undefined)
inactive: activity, negative = cell killing [1, 8] -3.9% | activity, negative = cell killing [1, 9] 6.2% | activity, negative = cell killing [1, 10] -23.7% | activity, negative = cell killing [1, 11] 2.37% | outcome (astro)

Cc1[nH]c(C)c(Cl)c(=O)c1Cl
inactive: activity, negative = cell killing [1, 8] -9.77% | activity, negative = cell killing [1, 9] -2.96% | activity, negative = cell killing [1, 10] -17.9% | activity, negative = cell killing [1, 11] -6.6% | outcome (astro)

Cc1cc(C)c(NC(=O)CN(CC(=O)O)CC(=O)O)c(C)c1Br
inactive: activity, negative = cell killing [1, 8] -5.55% | activity, negative = cell killing [1, 9] -2.68% | activity, negative = cell killing [1, 10] -17.3% | activity, negative = cell killing [1, 11] -18.8% | outcome (astro)

O=c1[nH]cnc2nc[nH]c12
inactive: activity, negative = cell killing [1, 8] -0.606% | activity, negative = cell killing [1, 9] 15.6% | activity, negative = cell killing [1, 10] -28.5% | activity, negative = cell killing [1, 11] -12.9% | outcome (astro)

O=C(O)/C=C/c1ccc(Cn2ccnc2)cc1
inactive: activity, negative = cell killing [1, 4] 0.197% | activity, negative = cell killing [1, 5] -8.95% | activity, negative = cell killing [1, 6] -11.8% | activity, negative = cell killing [1, 7] -28.4% | outcome (astro)

C/C=C/C(=O)N(CC)c1ccccc1C
inactive: activity, negative = cell killing [1, 4] -3.94% | activity, negative = cell killing [1, 5] 0.996% | activity, negative = cell killing [1, 6] -17.6% | activity, negative = cell killing [1, 7] -13.7% | outcome (astro)

CN[C@@H]1[C@@H](O)[C@@H](O[C@@H]2[C@H](O)[C@H](O[C@H]3OC(CN)=CC[C@H]3N)[C@@H](N)C[C@H]2N)OCC1(C)O (some centres undefined)
inactive: activity, negative = cell killing [1, 8] -0.265% | activity, negative = cell killing [1, 9] 7.79% | activity, negative = cell killing [1, 10] -24.3% | activity, negative = cell killing [1, 11] -7.7% | outcome (astro)

Cc1c(C)c2c(c(C)c1OC(=O)c1cccnc1)CC[C@@](C)(CCC[C@H](C)CCC[C@H](C)CCCC(C)C)O2
inactive: activity, negative = cell killing [1, 8] -11.4% | activity, negative = cell killing [1, 9] -0.0875% | activity, negative = cell killing [1, 10] -9.82% | activity, negative = cell killing [1, 11] -12.2% | outcome (astro)

NS(=O)(=O)c1ccc(C(=O)O)cc1
inactive: activity, negative = cell killing [1, 8] -5.24% | activity, negative = cell killing [1, 9] 4.61% | activity, negative = cell killing [1, 10] -19% | activity, negative = cell killing [1, 11] -15.2% | outcome (astro)
